Experimental findings from ChEMBL document CHEMBL1961873, “Compounds: GSK PKIS; Assays: Nanosyn kinase panel” (2012) are described below.

The target of test [1] is RAC-alpha serine/threonine-protein kinase (Homo sapiens) (UniProt P31749). The conditions noted are these: at 0.1 µM.
Test [2] has the same target. The conditions noted are these: at 1 µM.
The target in test [3] is RAC-beta serine/threonine-protein kinase (Homo sapiens) (UniProt P31751). The conditions noted are these: at 0.1 µM.
For test [4] the target is unchanged. The conditions noted are these: at 1 µM.
Test [5] addresses RAC-gamma serine/threonine-protein kinase (Homo sapiens) (UniProt Q9Y243). The following applies: at 0.1 µM.
Test [6] shares this target. The conditions noted are these: at 1 µM.
Test [7] addresses G protein-coupled receptor kinase 6 (Homo sapiens) (UniProt P43250). The conditions noted are these: at 0.1 µM.
Test [8] shares this target. The following applies: at 1 µM.
For test [9], the target named is T1, Rhodopsin kinase GRK7 (Homo sapiens) (UniProt Q8WTQ7).
T1 sequence (whole entry): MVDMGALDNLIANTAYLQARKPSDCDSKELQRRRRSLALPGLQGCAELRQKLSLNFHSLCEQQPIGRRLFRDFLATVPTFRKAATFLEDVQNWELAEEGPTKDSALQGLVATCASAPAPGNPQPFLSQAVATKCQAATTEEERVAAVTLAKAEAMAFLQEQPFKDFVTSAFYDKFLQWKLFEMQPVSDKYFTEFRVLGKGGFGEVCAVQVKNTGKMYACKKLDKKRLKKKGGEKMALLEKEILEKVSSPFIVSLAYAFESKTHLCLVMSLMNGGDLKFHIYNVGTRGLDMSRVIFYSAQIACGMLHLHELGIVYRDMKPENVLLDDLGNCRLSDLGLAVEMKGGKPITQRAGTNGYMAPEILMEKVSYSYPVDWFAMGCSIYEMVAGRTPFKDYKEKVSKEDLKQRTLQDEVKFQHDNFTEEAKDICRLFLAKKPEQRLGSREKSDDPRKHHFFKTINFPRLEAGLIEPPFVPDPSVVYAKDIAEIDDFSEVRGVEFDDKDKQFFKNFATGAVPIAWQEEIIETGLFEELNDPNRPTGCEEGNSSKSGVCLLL
The conditions noted are these: at 0.1 µM.

Test [10] concerns the target T1, Rhodopsin kinase GRK7 (Homo sapiens). The conditions noted are these: at 1 µM.
Test [11] concerns the target Serine/threonine-protein kinase MRCK alpha (Homo sapiens) (UniProt Q5VT25). The following applies: at 0.1 µM.
The target is the same in test [12]. The following applies: at 1 µM.
The target in test [13] is Serine/threonine-protein kinase MRCK beta (Homo sapiens) (UniProt Q9Y5S2). The following applies: at 0.1 µM.
The target is the same in test [14]. The conditions noted are these: at 1 µM.
Test [15] addresses Ribosomal protein S6 kinase alpha-5 (Homo sapiens) (UniProt O75582). The conditions noted are these: at 0.1 µM.
The target is the same in test [16]. The following applies: at 1 µM.
Test [17] has as its target Ribosomal protein S6 kinase alpha-4 (Homo sapiens) (UniProt O75676). The conditions noted are these: at 0.1 µM.
Test [18] shares this target. The following applies: at 1 µM.
In test [19] the target is Ribosomal protein S6 kinase beta-1 (Homo sapiens) (UniProt P23443). The conditions noted are these: at 0.1 µM.
Test [20] has the same target. The following applies: at 1 µM.

Ribosomal protein S6 kinase beta-1 (Homo sapiens), sequence (P23443 whole entry, looked up): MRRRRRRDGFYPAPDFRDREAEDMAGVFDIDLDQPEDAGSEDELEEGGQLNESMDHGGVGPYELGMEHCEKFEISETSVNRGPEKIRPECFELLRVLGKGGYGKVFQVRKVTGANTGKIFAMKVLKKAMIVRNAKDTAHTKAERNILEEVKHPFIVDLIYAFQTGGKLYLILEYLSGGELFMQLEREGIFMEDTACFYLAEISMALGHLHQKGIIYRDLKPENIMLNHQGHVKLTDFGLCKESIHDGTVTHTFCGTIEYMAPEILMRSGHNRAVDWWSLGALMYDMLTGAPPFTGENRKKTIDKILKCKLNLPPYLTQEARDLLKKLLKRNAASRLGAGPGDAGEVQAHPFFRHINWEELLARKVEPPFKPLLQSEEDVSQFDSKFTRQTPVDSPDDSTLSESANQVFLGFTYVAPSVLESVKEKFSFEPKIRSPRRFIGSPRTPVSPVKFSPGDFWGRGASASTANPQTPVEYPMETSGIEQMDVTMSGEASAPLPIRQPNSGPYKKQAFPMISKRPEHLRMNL
Serine/threonine-protein kinase MRCK alpha (Homo sapiens), sequence (Q5VT25 whole entry): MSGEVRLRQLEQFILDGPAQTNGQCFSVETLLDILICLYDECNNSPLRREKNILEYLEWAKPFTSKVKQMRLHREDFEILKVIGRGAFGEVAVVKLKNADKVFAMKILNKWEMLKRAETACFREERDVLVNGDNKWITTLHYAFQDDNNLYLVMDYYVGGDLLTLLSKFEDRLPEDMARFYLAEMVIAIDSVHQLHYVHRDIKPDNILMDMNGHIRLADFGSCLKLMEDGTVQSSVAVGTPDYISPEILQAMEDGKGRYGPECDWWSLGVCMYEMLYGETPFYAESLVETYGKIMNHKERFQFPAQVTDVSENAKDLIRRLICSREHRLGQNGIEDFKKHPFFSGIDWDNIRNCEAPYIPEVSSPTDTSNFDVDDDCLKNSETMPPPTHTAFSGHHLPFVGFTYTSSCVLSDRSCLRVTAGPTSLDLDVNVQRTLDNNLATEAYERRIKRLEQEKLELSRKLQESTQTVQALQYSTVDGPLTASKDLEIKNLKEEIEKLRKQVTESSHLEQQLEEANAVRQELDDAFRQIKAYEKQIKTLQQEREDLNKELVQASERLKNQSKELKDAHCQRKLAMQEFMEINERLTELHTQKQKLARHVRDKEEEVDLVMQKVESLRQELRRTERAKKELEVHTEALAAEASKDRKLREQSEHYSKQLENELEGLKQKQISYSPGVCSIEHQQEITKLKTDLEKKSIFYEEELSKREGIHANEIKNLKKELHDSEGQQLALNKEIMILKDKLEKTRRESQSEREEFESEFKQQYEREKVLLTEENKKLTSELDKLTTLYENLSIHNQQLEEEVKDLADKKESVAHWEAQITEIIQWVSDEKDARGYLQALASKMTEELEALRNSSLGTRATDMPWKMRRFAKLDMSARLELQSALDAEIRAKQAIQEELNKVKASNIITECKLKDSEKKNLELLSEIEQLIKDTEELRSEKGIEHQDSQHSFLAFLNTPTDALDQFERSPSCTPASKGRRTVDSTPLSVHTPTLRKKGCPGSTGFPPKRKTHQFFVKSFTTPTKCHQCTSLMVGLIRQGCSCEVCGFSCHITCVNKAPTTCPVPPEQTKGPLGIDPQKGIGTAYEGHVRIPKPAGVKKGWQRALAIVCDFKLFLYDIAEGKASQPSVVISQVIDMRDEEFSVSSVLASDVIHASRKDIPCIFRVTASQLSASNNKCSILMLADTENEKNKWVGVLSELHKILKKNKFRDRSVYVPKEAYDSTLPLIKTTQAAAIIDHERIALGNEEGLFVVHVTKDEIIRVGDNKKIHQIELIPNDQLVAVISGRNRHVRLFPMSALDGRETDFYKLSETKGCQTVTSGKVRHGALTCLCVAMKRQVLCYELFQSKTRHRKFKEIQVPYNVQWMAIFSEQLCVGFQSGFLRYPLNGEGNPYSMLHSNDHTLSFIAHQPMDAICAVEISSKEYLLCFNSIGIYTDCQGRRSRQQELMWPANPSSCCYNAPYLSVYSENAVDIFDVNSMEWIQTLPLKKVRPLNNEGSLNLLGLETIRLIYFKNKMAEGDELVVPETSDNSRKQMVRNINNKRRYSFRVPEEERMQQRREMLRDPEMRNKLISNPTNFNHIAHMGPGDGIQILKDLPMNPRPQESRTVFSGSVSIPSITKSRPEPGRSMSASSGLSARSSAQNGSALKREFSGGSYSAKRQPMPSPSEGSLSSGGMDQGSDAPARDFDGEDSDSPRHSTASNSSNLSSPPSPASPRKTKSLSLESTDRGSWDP
Ribosomal protein S6 kinase alpha-4 (Homo sapiens), sequence (O75676 whole entry, looked up): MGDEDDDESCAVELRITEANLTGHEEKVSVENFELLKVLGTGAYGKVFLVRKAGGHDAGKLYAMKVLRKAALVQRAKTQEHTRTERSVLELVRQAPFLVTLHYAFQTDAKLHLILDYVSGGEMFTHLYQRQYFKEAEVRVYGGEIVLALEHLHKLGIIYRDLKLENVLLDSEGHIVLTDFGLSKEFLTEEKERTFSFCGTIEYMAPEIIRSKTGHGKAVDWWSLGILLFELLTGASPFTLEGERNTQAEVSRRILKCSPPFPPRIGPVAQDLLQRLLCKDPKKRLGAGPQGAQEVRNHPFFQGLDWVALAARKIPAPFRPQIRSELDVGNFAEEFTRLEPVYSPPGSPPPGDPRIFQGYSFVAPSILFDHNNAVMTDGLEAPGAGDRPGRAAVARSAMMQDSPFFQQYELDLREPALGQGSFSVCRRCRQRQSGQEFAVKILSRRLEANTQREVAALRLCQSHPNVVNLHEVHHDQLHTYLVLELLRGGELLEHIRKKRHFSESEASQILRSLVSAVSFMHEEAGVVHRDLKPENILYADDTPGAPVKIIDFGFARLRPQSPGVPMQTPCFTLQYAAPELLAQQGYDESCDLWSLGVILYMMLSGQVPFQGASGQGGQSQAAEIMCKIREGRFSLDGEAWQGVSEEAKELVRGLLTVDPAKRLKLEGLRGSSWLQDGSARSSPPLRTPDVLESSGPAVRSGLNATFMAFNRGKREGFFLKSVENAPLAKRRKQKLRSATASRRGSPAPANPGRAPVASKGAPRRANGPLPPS
RAC-gamma serine/threonine-protein kinase (Homo sapiens), sequence (Q9Y243 whole entry): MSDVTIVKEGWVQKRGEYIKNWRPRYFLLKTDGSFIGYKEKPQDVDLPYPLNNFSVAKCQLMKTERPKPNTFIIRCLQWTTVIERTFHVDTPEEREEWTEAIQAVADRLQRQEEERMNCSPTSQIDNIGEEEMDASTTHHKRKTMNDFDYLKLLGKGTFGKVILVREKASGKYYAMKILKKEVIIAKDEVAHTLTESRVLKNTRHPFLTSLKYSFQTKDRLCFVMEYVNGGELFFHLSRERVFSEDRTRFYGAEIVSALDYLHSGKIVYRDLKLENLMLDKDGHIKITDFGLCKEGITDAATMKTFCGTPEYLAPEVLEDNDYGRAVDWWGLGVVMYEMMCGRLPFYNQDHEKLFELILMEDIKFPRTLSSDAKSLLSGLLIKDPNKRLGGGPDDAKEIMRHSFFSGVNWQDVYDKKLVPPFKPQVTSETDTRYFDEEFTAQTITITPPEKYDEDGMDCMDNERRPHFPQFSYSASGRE
G protein-coupled receptor kinase 6 (Homo sapiens), sequence (P43250 whole entry, looked up): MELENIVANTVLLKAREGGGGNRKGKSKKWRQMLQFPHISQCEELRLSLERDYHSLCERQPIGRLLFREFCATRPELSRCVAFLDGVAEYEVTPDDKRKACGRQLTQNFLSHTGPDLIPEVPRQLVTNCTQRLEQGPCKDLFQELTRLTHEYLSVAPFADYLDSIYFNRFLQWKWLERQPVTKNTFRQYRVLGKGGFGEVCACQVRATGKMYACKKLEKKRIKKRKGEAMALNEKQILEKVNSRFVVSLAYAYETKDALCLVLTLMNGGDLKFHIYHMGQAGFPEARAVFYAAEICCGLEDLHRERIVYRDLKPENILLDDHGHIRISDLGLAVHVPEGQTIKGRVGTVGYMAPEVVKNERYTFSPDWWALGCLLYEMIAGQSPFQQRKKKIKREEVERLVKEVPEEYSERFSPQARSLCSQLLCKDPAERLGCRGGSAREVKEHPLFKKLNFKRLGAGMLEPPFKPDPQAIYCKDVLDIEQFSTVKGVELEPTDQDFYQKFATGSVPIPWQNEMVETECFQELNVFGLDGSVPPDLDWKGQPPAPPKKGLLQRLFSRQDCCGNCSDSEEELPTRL
RAC-alpha serine/threonine-protein kinase (Homo sapiens), sequence (P31749 whole entry): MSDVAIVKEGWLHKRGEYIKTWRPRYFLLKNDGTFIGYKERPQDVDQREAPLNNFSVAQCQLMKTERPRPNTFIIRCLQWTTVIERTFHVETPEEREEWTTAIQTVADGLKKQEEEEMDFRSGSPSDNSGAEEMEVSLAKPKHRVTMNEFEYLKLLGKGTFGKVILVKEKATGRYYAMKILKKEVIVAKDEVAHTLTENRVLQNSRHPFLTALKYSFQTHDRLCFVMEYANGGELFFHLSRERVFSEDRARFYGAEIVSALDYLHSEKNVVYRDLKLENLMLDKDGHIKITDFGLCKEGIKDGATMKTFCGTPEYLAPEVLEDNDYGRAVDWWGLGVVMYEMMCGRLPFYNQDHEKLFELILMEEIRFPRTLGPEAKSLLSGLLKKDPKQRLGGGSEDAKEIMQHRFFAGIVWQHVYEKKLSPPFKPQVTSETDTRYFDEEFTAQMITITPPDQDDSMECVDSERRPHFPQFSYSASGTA
RAC-beta serine/threonine-protein kinase (Homo sapiens), sequence (P31751 whole entry): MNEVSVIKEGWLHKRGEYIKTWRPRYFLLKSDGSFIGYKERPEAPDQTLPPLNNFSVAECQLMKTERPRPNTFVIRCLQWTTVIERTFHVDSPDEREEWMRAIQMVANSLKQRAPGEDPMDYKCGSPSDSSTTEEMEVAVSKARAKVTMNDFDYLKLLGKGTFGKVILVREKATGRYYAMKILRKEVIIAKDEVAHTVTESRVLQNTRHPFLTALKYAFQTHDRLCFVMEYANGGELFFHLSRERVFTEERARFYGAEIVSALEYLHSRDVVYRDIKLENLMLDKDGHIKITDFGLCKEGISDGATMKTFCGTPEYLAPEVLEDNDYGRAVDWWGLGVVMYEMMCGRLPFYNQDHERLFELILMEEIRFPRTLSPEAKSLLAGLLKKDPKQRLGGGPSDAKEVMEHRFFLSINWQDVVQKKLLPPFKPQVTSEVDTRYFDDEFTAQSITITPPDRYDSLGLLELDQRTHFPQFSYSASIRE

For `COc1ccc(Nc2ncc(-c3ccccc3)o2)cc1OC`, the inhibition (commonly the drop in the measured response relative to a control, in per cent) in test [1] is -0.43%; in test [2] it was 0%; in [3], -0.16%; in test [4] it was 0.11%; in [5], -0.29%; in [6], 1.24%. In addition, the inhibition in test [7] is -1.81%; in [8], -1.23%; in [9] it was -1.93%; in test [10] it was 1.56%; in [11], 0.45%; in test [12], 2.02%. Besides, the inhibition in test [13] is 0.74%; in test [14], 1.74%; in [15], 0.37%; in [16], 1.73%; in test [17], 1.03%; in [18], 4.59%. Moreover, the inhibition in [19] turned out to be 1.51%; in test [20] it was 2.28%.
Regarding `COc1cc2c(cc1Nc1nc(Nc3cccc(F)c3C(N)=O)c3cc[nH]c3n1)N(C(=O)CN1CCN(C(C)C)CC1)CC2`, the inhibition in test [1] was found to be 0.64%; in [2], 1.39%; in test [3], 1.31%; in [4], 3.18%; in test [5], 1.35%; in [6] it was 3.89%. Also, the inhibition in [7] worked out at 7.5%; in test [8], 26.5%; in [9] it was 6.57%; in [10] it was 18.7%; in test [11], 6.36%; in test [12], 5.12%. Besides, the inhibition in test [13] was determined as 0.17%; in test [14], 2.33%; in test [15], 1.4%; in [16], 3.93%; in test [17] it was 1.44%; in [18] it was 3.9%. In addition, the inhibition in [19] is 2.23%; in test [20] it was 2.83%.
`O=C(O[C@H]1CN[C@H](C#Cc2cc3ncnc(Nc4ccc(OCc5cccc(F)c5)c(Cl)c4)c3s2)C1)N1CCOCC1`: the inhibition in test [1] came out at 0.61%; in test [2] it was 0.67%; in test [3] it was 2.23%; in [4], 2.72%; in test [5], 1.68%; in test [6], 1.6%. The inhibition was 9.5% in test [7]; 13.6% in test [8]; 5.62% in test [9]; 16% in [10]; -0.44% in [11]; 0.92% in test [12]. Moreover, the inhibition in test [13] was 0.34%; in [14] it was 0.26%; in [15], -0.86%; in [16], 0.41%; in test [17], 2.64%; in [18], 4.39%. For the same compound, the inhibition in test [19] was 1.72%; in [20] it was 2.85%.
Regarding `COc1cc(Nc2ncc(-c3ccccc3)o2)cc(OC)c1`, the inhibition in test [1] was 1.36%; in [2] it was 1.33%; in test [3] it was 1.9%; in [4] it was 2.08%; in test [5], 0.79%; in test [6], 3.26%. Besides, the inhibition is 0.04% in test [7]; -0.63% in test [8]; 19.2% in test [9]; 18.7% in [10]; -6.08% in [11]; -1.27% in [12]. In addition, the inhibition is -0.81% in test [13]; 0.65% in test [14]; 2.3% in test [15]; -0.44% in [16]; 2.85% in test [17]; 2.84% in [18]. The results for the inhibition in [19] and in test [20] were 2.08% and 3.04%, respectively.
Consider `CC(C)c1ccc(-c2cc(-c3c[nH]nc3-c3ccccn3)ccn2)cc1`, for which the inhibition in test [1] is 0.13%; in test [2] it was 0.07%; in test [3], -0.03%; in test [4], 0.06%; in [5] it was 1.01%; in test [6], 0.29%. Further, the inhibition is -1.41% in test [7]; -0.19% in test [8]; 2.99% in test [9]; 1.48% in [10]; -0.14% in test [11]; -0.28% in test [12]. Also, the inhibition in test [13] is -0.59%; in [14], 2.06%; in test [15], 1.59%; in test [16], 1.63%; in test [17], 1.53%; in [18], 2.87%. For the same compound, the inhibition in test [19] was 0.17%; in [20], -0.41%.
With `N#Cc1ccc2c(-c3ccnc(NC4CC4)n3)c(-c3ccc(F)cc3)nn2c1`, the inhibition in [1] was 0.77%; in test [2], -0.12%; in [3], 0.14%; in test [4] it was 0.78%; in [5], 0.56%; in [6], 2.99%. Moreover, the inhibition in test [7] was 1.67%; in test [8], 2.24%; in [9], 4.35%; in test [10] it was 1.98%; in test [11] it was 0.79%; in test [12], 0.87%. The inhibition is 0.13% in test [13]; 0.52% in test [14]; 0.77% in [15]; -0.33% in test [16]; 0.92% in test [17]; -0.56% in [18]. Also, the figures for the inhibition in test [19] and in test [20] were 0.06% and -0.85%, respectively.
Turning to `Cc1ccc(-c2cc3c(NC(=O)C4CC4)ncnc3o2)cc1`, the inhibition in test [1] was determined as 0.96%; in [2], 1.39%; in test [3], 1.6%; in [4], 1.7%; in [5], 3.51%; in [6], 2.62%. Further, the inhibition in [7] was 3.77%; in [8], -1.16%; in test [9], 4%; in [10], 1.88%; in [11] it was -0.24%; in test [12], 0.37%. In addition, the inhibition came to 1.15% in test [13]; 1.58% in [14]; 3.67% in [15]; 3.15% in test [16]; 2.15% in test [17]; 4.27% in test [18]. Moreover, the results for the inhibition in test [19] and in test [20] were 2.29% and 1.52%, respectively.
Consider `CCCNc1cccc(-n2ncc3c(N/N=C/c4ccncc4)ncnc32)c1`, for which the inhibition is 0.34% in test [1]; -0.51% in [2]; 0.22% in test [3]; -0.08% in [4]; -0.05% in test [5]; -1.08% in [6]. Further, the inhibition in test [7] was 3.49%; in [8], 3.97%; in test [9], 2.68%; in test [10], 4.45%; in [11], 1.31%; in [12] it was 5.18%. Moreover, the inhibition in test [13] was -0.11%; in test [14], 0.92%; in test [15] it was -4.25%; in test [16], -2.6%; in test [17], 1.74%; in [18], 2.6%. The inhibition in test [19] turned out to be 1.2%; in test [20], 8.74%.
